The whole screen tested about 48,000 compounds, of which about 13,000 (27%) showed an effect of 50% or more. Some of the results follow.
The compounds below were run on Wolbachia pipientis (assay: Anti-Wolbachia Cell-Based Screen). Details: 5 µM.
Assay type: functional
Set-up: scale not given: in the data most compounds retested in dose-response had high values

SMILES | Percent Effect
Fc1ccc(CN2C[C@@H](OCc3ccccn3)[C@H]3COC[C@H]32)cc1.O=C(O)C(F)(F)F.O=C(O)C(F)(F)F | 103%
Cc1cc(CN2CCN3C[C@H](c4ccccc4)[C@@H](CO)[C@H]3C2)on1 | 124.7%
Cc1oncc1C(=O)N1CC[C@H]2[C@H](C[C@@H](CN3CCCC3)N2C)C1.O=C(O)C(F)(F)F.O=C(O)C(F)(F)F | 90.36%
O=C(COc1cccc(F)c1)N1C[C@@H](O)[C@H](N2CCCC2)C1 | -2.251%
CN(C)[C@@H]1CN(C(=O)COc2cccc(F)c2)C[C@H]1O | 81.08%
COc1ccccc1CC(=O)N(CCN1CCOCC1)Cc1ccco1 | 0.5032%
O=C(O)C(F)(F)F.O=C(O)C(F)(F)F.O=C1N(c2ccsc2)CCC12CCCN(Cc1cccnc1)C2 (centres undefined) | 4.008%
Cc1nc(C)c(C)c(N2CCC3(CCN(C)C3)C2)n1 (centres undefined) | -3%
O=C(Cc1ccsc1)N1CCN(CCOc2ccccc2)CC1 | -6.082%
CCCN1CCN(C(=O)Cc2cccnc2)[C@H]2CS(=O)(=O)C[C@H]21 | 0.3719%
c1ccc(CO[C@@H]2CN(Cc3ccoc3)[C@@H]3COC[C@@H]32)nc1 | 117.8%
CC(C)N1CCc2c(CN(C)Cc3ccco3)cncc2C1.Cl.Cl.Cl | 5.952%
CS(=O)(=O)N1CCOCC2(CN(Cc3ccccn3)CCO2)C1.O=C(O)C(F)(F)F.O=C(O)C(F)(F)F (centres undefined) | -5.644%
O=C1[C@@H]2CCN(C3CCC3)C[C@@H]2OCCN1Cc1ccncc1 | -0.008003%
c1ccc(-c2cc(CN3C[C@H]4CC[C@H]3C4)on2)cc1 | 0.1259%
O=C(O)C(F)(F)F.O=C(O)C(F)(F)F.c1ccc(O[C@@H]2CN(Cc3nccs3)[C@@H]3CCCO[C@@H]32)nc1 | -2.827%
COCC1CC2(CCNCC2)CN1c1ncccn1 (centres undefined) | -4.112%
CN(C)Cc1cncc2c1CCN(Cc1cnn(C)c1)C2.Cl.Cl.Cl | -9.802%
Cc1nc(N2C[C@H]3CNC[C@H]3C2)c2sccc2n1 | 3.045%
CCN1CCN(c2ccc(C(=O)NCCOC)cc2F)CC1 | -17.47%
Cn1ccnc1CN1CCN2C[C@H](OCc3cccnc3)C[C@H]2C1.O=C(O)C(F)(F)F.O=C(O)C(F)(F)F.O=C(O)C(F)(F)F | -4.128%
O=C(O)C(F)(F)F.O=C(O)C(F)(F)F.c1cncc(CO[C@H]2CN(Cc3ccco3)[C@@H]3COC[C@H]23)c1 | 97.44%
COC(=O)CCC(=O)NC(C)Cc1ccccc1Br (centres undefined) | 5.861%

SMILES | Percent Effect
O=C(O)C(F)(F)F.O=C(O)C(F)(F)F.O=C1CC2(CCN(Cc3ccccn3)C2)CN1c1cccnc1 (centres undefined) | 1.703%
CCc1cc(CN(C)C(=O)CN2CC(c3ccccc3)CC2=O)on1 (centres undefined) | -7.018%
CN(C)C(=O)N1CCCC2(CCN(Cc3ccncc3)C2)C1 (centres undefined) | -11.09%
Fc1ccccc1CN1CCCC2(CCN(c3ncccn3)C2)C1 (centres undefined) | -4.552%
Cc1cc(N2CCC(NC(C)Cc3ccsc3)CC2)nc(C)n1 (centres undefined) | 1.122%
Cc1ccc(-c2ccnc3cc(CC(=O)N4CCN(C)CC4)nn23)cc1 | 99.35%
CO[C@@H]1CCN(S(=O)(=O)N(C)C)[C@@H]2CN(Cc3ccncc3)C[C@@H]21.O=C(O)C(F)(F)F.O=C(O)C(F)(F)F | 7.733%
O=C(NC1CC(F)(F)C1)[C@]12COC[C@H]1CN(Cc1cccnc1)C2.O=C(O)C(F)(F)F.O=C(O)C(F)(F)F | 1.025%
CC(=O)N1CCOCC2(CN(Cc3ccccn3)CCO2)C1.O=C(O)C(F)(F)F.O=C(O)C(F)(F)F (centres undefined) | -7.165%
CC(C)NC(=O)[C@H]1C[C@@H]2[C@@H](C1)OCCN2Cc1cccnc1.O=C(O)C(F)(F)F.O=C(O)C(F)(F)F | 1.72%
COCC(=O)NC[C@H]1C[C@@H]2CCN1C[C@@H]2CN1CCc2ccccc2C1 | -3.386%
O=C(c1ccncc1)N1CCN2C[C@H](Oc3cncnc3)C[C@H]2C1 | 8.644%
Cc1cc(C)c(CNc2ncnc3ccccc23)c(=O)[nH]1 | 14.2%
COc1cc(CNCC(O)c2ccc(F)c(F)c2)cc2c1OCO2 (centres undefined) | -3.918%
O=C(O)C(F)(F)F.c1ccc(N2CCCC3(CCN(Cc4ccsc4)C3)C2)nc1 (centres undefined) | 92.47%
O=C(O)C(F)(F)F.O=C(O)C(F)(F)F.c1cc(CN2C[C@@H]3COC[C@]3(COCC3CC3)C2)ccn1 | 8.652%
Cc1nc(N(C)C)nc2c1COCC21CCN(CC2CC2)C1.O=C(O)C(F)(F)F (centres undefined) | 103%
COc1cc(N2CCN(CC3CC3)c3nc(C)ccc3C2)ncn1 | 95.93%
OC[C@@H]1[C@@H](c2ccccc2)CN2CCN(c3ccccn3)C[C@H]12 | 121.4%
NC(=O)C1CN(C(=O)Cc2cccnc2)CCN(C2CCOCC2)C1 (centres undefined) | 108.4%
CC1=NOC2(CCN(Cc3c[nH]c4ccccc34)CC2)C1 | 112.6%
COCCN1CCO[C@@H]2CN(S(=O)(=O)c3cccnc3)C[C@@H]2C1.O=C(O)C(F)(F)F.O=C(O)C(F)(F)F | 120.4%
COc1ccc(CCNCc2ccco2)cc1OC | -22.25%

SMILES | Percent Effect
O=C1Nc2ccccc2CC12CCN(CCO)C2 (centres undefined) | -5.884%
Fc1ccccc1CN1C[C@@H]2OCCN(c3ncccn3)[C@@H]2C1 | 1.64%
CN(C)Cc1cncc2c1CCN(Cc1ccoc1)C2.Cl.Cl.Cl | 105%
O=C(NC[C@]12COC[C@H]1CN(Cc1cccnc1)C2)C1CCC1.O=C(O)C(F)(F)F.O=C(O)C(F)(F)F | 96.22%
Cc1nc(C)c(CC(=O)N2CCN(CC(C)C)CC2)c(=O)[nH]1 | -15.6%
CN1CCCC(Cc2cncc(Br)c2)CC1 (centres undefined) | -8.172%
O=S1(=O)NCC2(CCN(Cc3ccc(Cl)s3)C2)Oc2ncccc21 (centres undefined) | 120.8%
CC(C)CN1CC[C@@H]2[C@@H]1CCN2C(=O)N(C)C.O=C(O)C(F)(F)F | -11.1%
CC[C@H]1CN2CC[C@H]1C[C@@H]2CNC(=O)Nc1ccccc1 | -4.877%
O=C(O)C(F)(F)F.O=C(O)C(F)(F)F.O=C(O)C(F)(F)F.c1cncc(CN2CCO[C@H]3[C@H](OCCN4CCCC4)CC[C@@H]32)c1 | 103%
Cc1cnc(N2CCC[C@@H]3CN(CC(=O)N(C)C)C[C@@H]32)nc1.O=C(O)C(F)(F)F.O=C(O)C(F)(F)F | -0.2022%
COc1ccc(CC(=O)N2CCN(Cc3ccco3)C[C@H]2C)cc1OC | 147.8%
O=C(C1CC1)N1CCN2C[C@H](c3ccccc3)[C@@H](CO)[C@H]2C1 | 105.4%
CC(C)OCCNC1(c2ccc(F)cc2)CCOCC1 | 3.648%
O=C(O)C(F)(F)F.O=C(O)C(F)(F)F.c1ccc(CN2C[C@@H]3COC[C@]3(COCC3CCOCC3)C2)nc1 | 9.184%
O=C(N1CCCC1)N1C[C@H]2CC[C@@H]1CN(Cc1ccncc1)C2 | 3.012%
Cc1noc(C)c1CNCc1ccccc1N(C)C1CCN(C)CC1 | 3.422%
CNc1ncccc1C(=O)N1CCC2(CCN(C)C2)CC1 | -14.87%
Fc1cccc(O[C@@H]2C[C@H]3CN(Cc4ccncc4)CCN3C2)c1.O=C(O)C(F)(F)F.O=C(O)C(F)(F)F.O=C(O)C(F)(F)F | -7.787%
CCCN1CCC2(Cc3ccccc3NC2=O)C1 (centres undefined) | -12.05%
CO[C@H]1CCN(C2CCC2)[C@@H]2CN(Cc3ccncc3)C[C@H]12.O=C(O)C(F)(F)F.O=C(O)C(F)(F)F.O=C(O)C(F)(F)F | 1.676%
CC(C)NC(=O)N1CCOC2(CNC2)C1 | 2.797%
CCN(CCN1CCCCCC1)C(=O)COc1cccnc1 | -15.49%

SMILES | Percent Effect
O=C1CSC(c2ccncc2)c2c[nH]nc2N1 (centres undefined) | 107.2%
O=C(O)C(F)(F)F.O=C(O)C(F)(F)F.O=C1CC2(CCN(Cc3ccncc3)C2)CN1c1cccc(F)c1 (centres undefined) | 10.56%
O=C(Cc1ccncc1)N1C[C@H]2CC[C@@H]1CN(Cc1cccnc1)C2 | -14.3%
O=C(O)C(F)(F)F.O=C(O)C(F)(F)F.O=C(c1cccnc1)N1CCN2C[C@H](Oc3cncnc3)C[C@H]2C1 | -8.279%
CC(C)N1CCC2(CC1)C(=O)N(CCN(C)C)c1ccccc12.O=C(O)C(F)(F)F.O=C(O)C(F)(F)F | 103.6%
CN(C)C(=O)CN1CC=C(c2cnn(Cc3ccccc3)c2)CC1 | 99.64%
CCN1C[C@H]2[C@@H](C1)N(c1ncc(F)cn1)CC[C@H]2OC.O=C(O)C(F)(F)F.O=C(O)C(F)(F)F | 2.548%
COc1ccccc1CC(=O)N1CCN(Cc2ccco2)C[C@@H]1C | 136.4%
CC(=O)c1cc(C(=O)N2CC[C@@H]3CC[C@H](C2)N3C)c(=O)[nH]c1C | -5.325%
O=C1CSC(c2ccc3c(c2)OCO3)c2cn[nH]c2N1 (centres undefined) | 128%
CCN1CCC2(COCc3c(C)nc(N(C)C)nc32)C1 (centres undefined) | 108.4%
O=C(O)C(F)(F)F.O=C(O)C(F)(F)F.O=C(O)C(F)(F)F.c1ccc(CN2CCCC3(CCN(Cc4cccs4)C3)C2)nc1 (centres undefined) | 118.7%
CCN(C)c1nccc(N2CCN[C@H]3CS(=O)(=O)C[C@H]32)n1 | -8.792%
Cc1ccsc1CN1C[C@@H]2CN(Cc3cccnc3)CCO[C@@H]2C1.O=C(O)C(F)(F)F.O=C(O)C(F)(F)F.O=C(O)C(F)(F)F | 13.17%
O=C(O)C(F)(F)F.c1cnc(N2CCC3(CCN(CC4CCOC4)C3)CC2)nc1 (centres undefined) | -13.35%
Cc1ccc(F)cc1CC(=O)N(CCN1CCOCC1)Cc1ccco1 | -4.12%
O=C(N[C@H]1CN2CCC1CC2)c1cc(Cn2cnc3ccccc32)[nH]n1 | -21.06%
CCS(=O)(=O)NC[C@]12COC[C@H]1CN(Cc1ccncc1)C2.O=C(O)C(F)(F)F.O=C(O)C(F)(F)F | -4.372%
Fc1cnc(N2CCO[C@H]3CN(CC4CCOC4)C[C@H]32)nc1 (some centres undefined) | 71.68%
FC1(F)CCNCC12CCN(c1ncccn1)C2 (centres undefined) | -1.09%

Reference: ChEMBL document CHEMBL3988442, “University of Dundee, Small-Polar-MMV Screening Library” (2021)
